SW480 rereplic: DNA re-replication induction in SW480 cells; SW480 DNA re-replication, Hoechst DNA content imaging, 48 h; Potency, µM (series often up to 46.1 µM), inactives show at the highest dose re-replication activation, usual class: activators; 1.8% of 340,000 active; AID 624297; further: % of control where 0% means no effect; nearly all actives have a fitted effect of over 55% in size
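Per well, 250 cells were exposed to pinned compound for 48 hr. Nuclear DNA was visualised with Hoechst (40 min, 37 C) and total object intensity recorded by fluorescence scanning.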
KB-3-1 tox: KB-3-1 parental cell cytotoxicity; KB-3-1 viability, CellTiter-Glo ATP luminescence, 72 h; Potency, µM (series often up to 46.1 µM), actives largely listed as cytotoxic; 1.4% of 400,000 active; further: on the % scale 0 is the no-effect control and ±100 the full control effect; nearly all actives have a fitted effect of over 60% in size
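Parental KB-3-1 viability, qHTS format: 72 h compound exposure, 37 °C; CellTiter-Glo; media-only wells and DMSO plates as controls; concentration-effect fits on corrected data.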
ALOX12 inh: ALOX12 (human) lipoxygenase inhibition | 1.1% of 580,000 active | AID 1671190 | P18054 | Potency, µM (series often up to 108 µM), inactives show top-dose activity change, negative = inhibition, most hits filed as inhibitors | purified 12hLO, xylenol orange hydroperoxide absorbance; further: on the % scale 0 is the no-effect control and ±100 the full control effect
Target sequence (P18054 whole entry, looked up): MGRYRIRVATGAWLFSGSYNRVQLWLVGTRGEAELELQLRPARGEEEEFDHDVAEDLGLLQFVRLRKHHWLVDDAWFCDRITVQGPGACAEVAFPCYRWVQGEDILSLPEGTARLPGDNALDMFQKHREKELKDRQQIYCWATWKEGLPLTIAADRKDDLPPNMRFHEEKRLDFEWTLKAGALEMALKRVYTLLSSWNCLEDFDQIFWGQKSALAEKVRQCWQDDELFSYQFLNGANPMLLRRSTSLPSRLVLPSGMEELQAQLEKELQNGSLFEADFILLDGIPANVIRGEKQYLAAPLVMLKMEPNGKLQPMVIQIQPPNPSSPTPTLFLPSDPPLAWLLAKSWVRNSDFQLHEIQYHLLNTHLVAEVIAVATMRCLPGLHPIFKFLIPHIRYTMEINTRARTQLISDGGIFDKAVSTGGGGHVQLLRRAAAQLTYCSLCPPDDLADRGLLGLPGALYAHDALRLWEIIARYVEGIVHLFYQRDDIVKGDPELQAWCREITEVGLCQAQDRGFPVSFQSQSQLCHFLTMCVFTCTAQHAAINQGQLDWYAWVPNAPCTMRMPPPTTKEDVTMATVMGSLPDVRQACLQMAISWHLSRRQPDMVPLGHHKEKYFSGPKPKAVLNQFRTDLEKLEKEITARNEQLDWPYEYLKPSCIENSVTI
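Purified human 12hLO at 150 nM in 25 mM Hepes, 0.01% Triton X-100, pH 7.0, preincubated 15 min at room temperature with compound. Reaction started with 40 uM arachidonic acid, 30 min at room temperature. Hydroperoxide measured by Fe-xylenol orange, 573/405 nm absorbance ratio.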
PINK1 modulator: changes PINK1 expression. 0.2% of 410,000 active. Potency, µM (titrated, usually from 76.6 µM), for the others: at the top dose activation (PINK1 increase), usual class: activators. AID 624263. PINK1 immunofluorescence, high-content cytometry, 24 h; active means well fitted activation curve with a large enough effect; inconclusive means small, poorly fitted or top-dose-only effect; cell line not stated here; further: % of control where 0% means no effect; nearly all actives have a fitted effect of over 65% in size
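Stable cell line, 250 cells/well, 12 h attachment; compounds pinned at 5 concentrations, 24 h; CCCP control. Fixed with nuclear dye, primary antibodies 12 h at 10 degrees C, secondary plus cell stain; laser-scanning cytometer read.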
MCF10A rerep: inducers of DNA re-replication in MCF 10A breast cells. MCF 10A DNA re-replication, Hoechst nuclear intensity, 48 h. Potency, µM (series often up to 46.1 µM), for inactives: at the highest dose activity, positive = re-replication, usual class: activators. 2.9% of 350,000 active; further: % of control where 0% means no effect; nearly all actives have a fitted effect of over 50% in size
KB-V1 MDR tox: KB-V1 MDR subline cytotoxicity | 3.4% of 400,000 active | Potency, µM (titrated, usually from 46.1 µM), hits mostly cytotoxic | KB-V1 MDR cells viability, CellTiter-Glo, 72 h; further: on the % scale 0 is the no-effect control and ±100 the full control effect; nearly all actives have a fitted effect of over 60% in size
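Drug-selected KB-V1 cells, grown in DMEM lacking phenol red with 10% FBS, receive compound titrations; after three days at 37 degrees C, surviving cell ATP is quantified by CellTiter-Glo luminescence and responses normalized and curve-fitted.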
* = called active by the depositor; i = inactive; ? = inconclusive; / = no result given; [ ] = remark or other dose. This is a sample that favours compounds with a hit; in the whole collection about 5.8% have one here. Unless noted, the call rests on the fitted dose curve; in most records, active means well fitted curve in the direction sought with a large enough effect; inconclusive means small, poorly fitted or top-dose-only effect, or another doubt; inactive means no such curve, though single readings can be large; an effect the other way counts as inactive or inconclusive. Potency means the concentration at half of the fitted maximal effect.

SMILES	SW480 rereplic	KB-3-1 tox	ALOX12 inh	PINK1 modulator	MCF10A rerep	KB-V1 MDR tox
O=C(Nc1ccc(Cl)cn1)c1cccc2c(Br)cccc12	?	11.6µM*	11.6%	-2.0%	?	i
CN(C)CCCOCC1(C)COc2ccc(C(=O)Nc3cccc(Cl)c3)cc2N1 (stereo unspecified)	/	/	-6.9%[176 µM]	/	/	/
CC(C)C(=O)N1CCN(c2ccccc2NC(=O)COc2ccc(C3CCCCC3)cc2)CC1	?	/	/	-0.2%	18.4µM*	/
CC(=O)NNC(=S)Nc1ccccc1C(F)(F)F	/	/	66.7%	/	/	/
CC1(CNc2ccccc2)COc2ccc(C(=O)N3CC[S+](=O)([O-])CC3)cc2N1 (stereo unspecified)	/	/	21.1%[176 µM]	/	/	/
COc1ccc(-c2coc3cc4oc(=O)cc(-c5ccccc5)c4cc23)cc1F	?	2.91µM*	-5.0%	-0.5%	6.51µM*	?
COc1cccc(-c2csc(N3CCN(C(=S)Nc4ccc(Cl)cc4)CC3)n2)c1	-0.6%	i	-16.9%	/	17.6%	23.1µM*
COC(=O)C1=C(C)NC(C)=C([N+](=O)[O-])[C@H]1c1ccccc1C(F)(F)F	/	i	0.0%	1.9%	/	i
O=C(Cc1ccc(Cl)c(Cl)c1)NCc1ccccn1	/	/	7.6%	/	/	/
Cc1ccccc1NS(=O)(=O)c1ccc(C(=O)N2CCCC2)cc1	-5.4%	i	-8.6%	-2.3%	2.8%	20.6µM*
CC12CC3CC(C)(C1)CC(C(=O)NCc1ccco1)(C3)C2	-1.1%	i	-48.7%	-0.4%	4.5%	i
C#C[C@]1(O)CC[C@@H]2[C@H]3CCC4=CC(=O)CC[C@H]4[C@H]3C(=C)C[C@@]21CC	-3.8%	/	/	/	12.9%	/
CCOc1cc(C#N)c(NC(=O)c2cccnc2)cc1OCC	5.17µM*	0.651µM*	9.1%	?	3.66µM*	?
COc1ccc(NC(=O)NC(C)c2ccncc2)cc1OC (stereo unspecified)	-2.7%	i	4.4%	11.2µM*	-8.2%	i
CCS(=O)(=O)c1cc([N+](=O)[O-])c(Sc2ccccc2NC(C)=O)s1	39.2%	?	14.1µM*	0.0%	?	i
COc1ccc2cc(C(C)C(=O)Nc3cccc4cccnc34)ccc2c1 (stereo unspecified)	/	/	16.8%	/	/	/
CC(C)n1c(O)c(N=Nc2ccc(Cl)nn2)c2ccccc21	-4.1%	i	-6.1%	2.6%	0.3%	11.6µM*
CC1=CC(C)(C)N2C(=O)C3(C(C#N)=C(N)Oc4cc(C)oc(=O)c43)c3cc(C)cc1c32 (stereo unspecified)	0.8%	?	-20.7%	/	7.0%	i
CCOC(=O)c1c(NC(=O)CN2CCC(C)CC2)sc2c1CC(C)(C)OC2	/	/	4.3%	/	/	/
CC(=O)Nc1nonc1-c1nnc(SCC(=O)Nc2c(C)cccc2C)n1-c1ccccc1	/	i	-21.2%	-1.1%	/	i
CC(C)CCn1nc(C(=O)NC2CCCc3ccccc32)c2ccccc2c1=O (stereo unspecified)	/	/	0.5%	/	/	/
CCN1CSC(=S)N(Cc2ccccc2)C1	18.4µM*	?	13.8%	4.0%	?	i
CCC(C)(C)n1nnnc1CN1CCN(c2nc3cc(OC)ccc3cc2C#N)CC1	11.0%	?	?	1.2%	?	i
COc1cc(C(=O)C(=O)N2CCN(c3ccc(C)cc3)CC2)cc2ccccc12	/	i	?	/	/	?
CCc1ccc(/C=C2\SC(=S)N(CCCC(=O)Nc3ccccn3)C2=O)cc1	-3.0%	?	73.7%	?	12.6%	?
SMILES	SW480 rereplic	KB-3-1 tox	ALOX12 inh	PINK1 modulator	MCF10A rerep	KB-V1 MDR tox
COc1ccccc1-c1nnc(SCc2csc(Nc3ccc(C)cc3)n2)o1	/	/	39.8µM*	/	/	/
O=C(CNC(=O)c1ccc(Oc2ccccc2)cc1)NNC(=O)CSc1cccc2cccnc12	/	/	-50.4%	/	/	/
CC1(CCCCc2ccccc2)COc2ccc(C(=O)NCCN3CCOCC3)cc2N1 (stereo unspecified)	/	/	100µM*	/	/	/
COc1ccc(OC)c(-c2cc3ccc(OC)cc3oc2=O)c1	/	/	54.9%	/	/	/
O=C(CSc1nnc2[nH]c(=O)c(Cc3ccccc3)nn12)Nc1cccc(Cl)c1	/	/	25.1µM*	/	/	/
COc1ccc(CN2C(=O)COC[C@H]2C(=O)Nc2cc(F)cc(F)c2)cc1OC	/	/	-4.3%	/	/	/
CCOc1ccc(C(=O)Nc2ccc(S(=O)(=O)N(Cc3ccccc3)c3ccccc3)cc2)cc1	/	/	-8.3%	1.5%	/	/
Oc1cccc(-c2c3nc(c(-c4cccc(O)c4)c4ccc([nH]4)c(-c4cccc(O)c4)c4nc(c(-c5cccc(O)c5)c5ccc2[nH]5)CC4)C=C3)c1	/	/	3.61µM*	/	/	/
Cc1ccc(CN(C)C(=O)Cn2c(Cl)nc3c2c(=O)n(C)c(=O)n3C)cc1	/	/	11.5%	/	/	/
CCCn1nc(C(=O)Nc2ccc3c(c2)OCCO3)c2ccccc2c1=O	-2.4%	i	453.5%	1.9%	3.9%	16.4µM*
COc1ccc(OCCSc2nnc(CCNC(=O)c3ccc(OC)cc3)n2C)cc1	-0.9%	i	5.5%	-4.1%[38.3 µM]	3.8%	18.4µM*
Cc1cnc(C2CCN(C(=O)OC(C)(C)C)CC2)[nH]1	/	/	8.5%[12.5 µM]	/	/	/
Nc1ccc(C(=O)NN2C(=O)[C@H](Cl)C2c2ccc(Cl)cc2)cc1 (stereo partly specified)	9.2µM*	?	?	-6.9%	16.4µM*	?
Cc1cc(Br)cc(C)c1C(=O)O	/	/	-23.2%	/	/	/
O=C(Nc1cnc(-c2ccc(Cl)cc2)nc1)C1CCC1	/	/	13.2%	/	/	/
Cc1nc2ccccc2nc1CN1C(=O)C(=O)N(C2CCCC2)C1=O	/	/	20.4%	/	/	/
S=c1[nH]nc(-c2cc(-c3ccccc3)n[nH]2)n1/N=C/C=C/c1ccco1	-16.3%	i	39.8µM*	6.3%	0.0%	i
CN(C(=O)COC(=O)CNC(=O)C1CCCCC1)c1ccccc1	20.6µM*	i	178.2%	-1.4%	-3.1%	?
Cn1nc(-c2ccc(Cl)cc2)c2cc(C(=O)NCCCN3CCCC3)sc21	?	?	-9.8%	-0.7%	23.1µM*	i
COc1ccc(C2C3=C(CCCC3=O)Nc3ccc4ncccc4c32)cc1OC (stereo unspecified)	0.4%	i	-3.7%	4.2%	6.6%	i
COC(=O)c1cnc(N2CCCCC2C)c2ccccc12 (stereo unspecified)	/	/	-24.8%	/	/	/
COc1cccc(-c2ncc3c(n2)OCCN(c2ccccc2)C3=O)c1	/	/	7.1%[176 µM]	/	/	/
CC(C)CNC(=O)c1c(N)n(/N=C/c2ccccn2)c2nc3ccccc3nc12	?	i	5.3%	4.0%	18.4µM*	i
Cc1ccc(S(=O)(=O)Nc2ccccc2CNc2ccc(Br)cn2)cc1	?	23.1µM*	-14.4%	15.8µM*	?	5.8µM*
COc1ccc(-c2nc(-c3ccc(NC(=O)c4ccc(Br)o4)cc3)no2)cc1OC	14.5%	i	0.0%	5.0%	2.59µM*	i
O=C1c2ccccc2C(=O)c2c(NCc3cccnc3)cccc21	1.5%	i	-0.7%	1.5%	12.4%	8.2µM*
